These results are taken from the supplement of paper PMC9694430.

Molecules are shown by their SMILES. Structures can show the parent of a compound that is named as a salt.

For one assay, the system named is LOC_OS02G14120-cb001. Description: thermal shift delta Tm vs DMSO control; higher = stronger stabilization (binding). The note with it: 12.5 µM; protein concentration 2 µM. A digest of the protocol:
(§1)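 Purified, E. coli-expressed rice kinase domain constructs were tested by differential scanning fluorimetry in 96-well plates: 19.5 μl of 2 μM kinase in 100 mM potassium phosphate pH 7.5, 150 mM NaCl, 10% glycerol, 5 × SYPRO Orange, plus compound in DMSO. Fluorescence was read from 25°C to 95°C at 0.05°C/s. Melting temperatures came from Boltzmann fits, and the shift is the triplicate mean relative to protein with DMSO alone.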
As to `CCNC(=O)Nc1ccc(-c2nc(N3CCOC[C@@H]3C)c3c(n2)C(C)(C)S(=O)(=O)C3)cc1`, the “thermal shift delta Tm” value was found to be 1.4 °C.

As for `CN1CCN(c2ccc(OC(F)(F)F)c(Nc3ncc4c(n3)-c3c(c(C(N)=O)nn3CCO)CC4)c2)CC1`, the “thermal shift delta Tm” value worked out at 1.17 °C.

On to `C[C@@H](Oc1cc(-n2cnc3ccc(CN4CCN(C)CC4)cc32)sc1C(N)=O)c1ccccc1C(F)(F)F`, for which the “thermal shift delta Tm” value was -0.04 °C.

For the molecule `COc1cc(OC)cc(-c2cc3cnc(N)nc3nc2NC(=O)NC(C)(C)C)c1`, the “thermal shift delta Tm” value worked out at 0.72 °C.

Consider `COC(=O)c1ccc2c(c1)NC(=O)/C2=C(\Nc1ccc(N(C)C(=O)CN2CCN(C)CC2)cc1)c1ccccc1` [Nintedanib (BIBF 1120)], for which the “thermal shift delta Tm” value was determined as 0.3 °C.

Consider `Cc1[nH]c(/C=C2\C(=O)Nc3ccccc32)c(C)c1CCC(=O)O` [Orantinib (TSU-68, SU6668)], for which the “thermal shift delta Tm” value worked out at 7.18 °C.

Regarding `NC1(c2ccc(-c3nc4ccn5c(=O)[nH]nc5c4cc3-c3ccccc3)cc2)CCC1`, the “thermal shift delta Tm” value is -0.05 °C.

As to `N#Cc1ccc2[nH]c(O)c(-c3ccc(CN4CCOCC4)cn3)c2c1`, the “thermal shift delta Tm” value is -0.04 °C.

Turning to `C=C[C@@](C)(/C=C/c1ccc(O)cc1)CCC=C(C)C` [Bakuchiol], the “thermal shift delta Tm” value worked out at 0.29 °C.

`Cn1cnc2c(F)c(Nc3ccc(Br)cc3F)c(C(=O)NOCCO)cc21`: the “thermal shift delta Tm” value was -0.02 °C.

Turning to `CC(C)(C)c1nc(-c2ccc(NC(=O)Nc3cccc(C(F)(F)F)c3)c3ccccc23)c2c(N)nccn12` [kira6], the “thermal shift delta Tm” value stood at 2.07 °C.

As to `CC1=C(C(=O)Nc2cc3cn[nH]c3cc2F)C(c2ccc(C(F)(F)F)cc2)CC(=O)N1` (centres undefined), the “thermal shift delta Tm” value turned out to be 0.25 °C.

Regarding `Cc1cn(-c2cc(NC(=O)c3ccc(C)c(Nc4nccc(-c5cnccn5)n4)c3)cc(C(F)(F)F)c2)cn1` [Radotinib], the “thermal shift delta Tm” value turned out to be 1.36 °C.

As for `COc1ncc(-c2ccc3nccc(-c4ccnnc4)c3c2)cc1NS(=O)(=O)c1ccc(F)cc1F`, the “thermal shift delta Tm” value turned out to be 0.78 °C.

As to `CNC(=O)c1cc(COc2nnc(Nc3ccc(Cl)cc3)c3ccoc23)ccn1` [Telatinib], the “thermal shift delta Tm” value was -0.19 °C.

In the case of `COc1cc2nccc(Oc3ccc(NC(=O)C4(C(=O)Nc5ccc(F)cc5)CC4)cc3)c2cc1OC` [Cabozantinib malate (XL184)], the “thermal shift delta Tm” value was 0.46 °C.

`C1=N/C2=N/c3ccc(OCCN4CCCC4)c(c3)COC/C=C/COCc3cccc(c3)C(=C1)N2` [Pacritinib (SB1518)]: the “thermal shift delta Tm” value amounted to 11.4 °C.

As for `N#Cc1cnc(Nc2cc(NC[C@H]3CNCCO3)c(C(F)(F)F)cn2)cn1`, the “thermal shift delta Tm” value came to 2.96 °C.

Regarding `COc1cc(N2CCN(C)CC2)ccc1Nc1nccc(-c2cn(C)c3cnccc23)n1`, the “thermal shift delta Tm” value is 5.04 °C.

As to `CC(C)(C)NS(=O)(=O)c1cncc(-c2cc(F)c3nc(N)nn3c2)c1`, the “thermal shift delta Tm” value is -0.33 °C.

As for `CCNC(=O)C#Cc1ccc2c(C(=Nc3ccc(CN(C)C)cc3)c3ccccc3)c(O)[nH]c2c1`, the “thermal shift delta Tm” value was found to be 0.91 °C.

For the molecule `O=C1NC(=O)[C@@H](c2cn3c4c(cccc24)CCC3)[C@@H]1c1c[nH]c2ccccc12` [Tivantinib (ARQ 197)], the “thermal shift delta Tm” value was determined as 0.16 °C.

In the case of `O=S(=O)(c1cccc2c(I)cccc12)N1CCCNCC1`, the “thermal shift delta Tm” value is 0.9 °C.

Turning to `CCN1CCN(Cc2ccc(C(=O)Nc3ccc(C)c(Oc4ccc5c(c4)CC(=O)N5)c3)cc2C(F)(F)F)CC1`, the “thermal shift delta Tm” value is 0.22 °C.

With `C[C@@H](Nc1cc(F)cc(F)c1)c1cc(C(=O)N(C)C)cc2c(=O)cc(N3CCOCC3)oc12`, the “thermal shift delta Tm” value was found to be 0.3 °C.

Consider `C[C@H](CN(C)C)Oc1nc(Nc2cc3cccc(Cl)c3cn2)cnc1C#N`, for which the “thermal shift delta Tm” value was 2.95 °C.

For the molecule `CNC(=O)c1cc(Oc2ccc(NC(=O)Nc3ccc(Cl)c(C(F)(F)F)c3)cc2)ccn1` [Sorafenib], the “thermal shift delta Tm” value was determined as 2.47 °C.

On to `COc1ccc(Cl)cc1NC(=O)Nc1cc(C)nc2ccccc12`, for which the “thermal shift delta Tm” value stood at 0.14 °C.

As for `O=C(c1cccc(Cl)c1F)N1CCN(Cc2cccc(Nc3nccs3)n2)CC1`, the “thermal shift delta Tm” value worked out at 9.07 °C.

In the case of `CNC(=O)c1ccc(C)c(-n2c(C)cc(OCc3ccc(F)cc3F)c(Br)c2=O)c1`, the “thermal shift delta Tm” value amounted to 0.27 °C.

Consider `CCn1c(-c2nonc2N)nc2c(C#CC(C)(C)O)ncc(OC[C@H]3CCCNC3)c21`, for which the “thermal shift delta Tm” value amounted to 0.88 °C.

On to `CCC[C@H](NC(=O)/C(C#N)=C/c1cccc(Br)n1)c1ccccc1` [Degrasyn (WP1130)], for which the “thermal shift delta Tm” value was -1.56 °C.

Take `OC1CCC(Nc2ncc3nc(Nc4c(F)cc(F)cc4F)n([C@H]4CCOC4)c3n2)CC1` (some centres undefined) [Tanzisertib(CC-930)]: the “thermal shift delta Tm” value was determined as 1.58 °C.

Consider `CN(C)C/C=C/C(=O)Nc1cc2c(Nc3ccc(F)c(Cl)c3)ncnc2cc1O[C@H]1CCOC1` [Afatinib (BIBW2992) Dimaleate], for which the “thermal shift delta Tm” value was 2.75 °C.

For `Cc1cc(O)c(-c2ccc([C@@H](C)CN)cc2)c2c1[nH]c(=O)c1sccc12` [OTS514 hydrochloride], the “thermal shift delta Tm” value is 4.21 °C.

For the molecule `Cc1ccc(F)c(NC(=O)Nc2ccc(-c3cccc4[nH]nc(N)c34)cc2)c1` [Linifanib (ABT-869)], the “thermal shift delta Tm” value was determined as 4.49 °C.

In the case of `COc1cc(N2CCC(N(C)C)CC2)ccc1Nc1ncc(Cl)c(Nc2ccccc2P(C)(C)=O)n1`, the “thermal shift delta Tm” value came to 10.2 °C.

The subject of a further assay is LOC_OS02G17970-cb001. The assay is described as above. The note with it: 12.5 µM; protein concentration 2 µM. An outline of the steps: as §1
`CCNC(=O)Nc1ccc(-c2nc(N3CCOC[C@@H]3C)c3c(n2)C(C)(C)S(=O)(=O)C3)cc1`: the “thermal shift delta Tm” value was -0.21 °C.

For the molecule `CN1CCN(c2ccc(OC(F)(F)F)c(Nc3ncc4c(n3)-c3c(c(C(N)=O)nn3CCO)CC4)c2)CC1`, the “thermal shift delta Tm” value was 0.51 °C.

Take `C[C@@H](Oc1cc(-n2cnc3ccc(CN4CCN(C)CC4)cc32)sc1C(N)=O)c1ccccc1C(F)(F)F`: the “thermal shift delta Tm” value is 0.25 °C.

On to `COc1cc(OC)cc(-c2cc3cnc(N)nc3nc2NC(=O)NC(C)(C)C)c1`, for which the “thermal shift delta Tm” value was -0.49 °C.

As for `COC(=O)c1ccc2c(c1)NC(=O)/C2=C(\Nc1ccc(N(C)C(=O)CN2CCN(C)CC2)cc1)c1ccccc1` [Nintedanib (BIBF 1120)], the “thermal shift delta Tm” value is -0.36 °C.

In the case of `Cc1[nH]c(/C=C2\C(=O)Nc3ccccc32)c(C)c1CCC(=O)O` [Orantinib (TSU-68, SU6668)], the “thermal shift delta Tm” value came out at 0.78 °C.

As to `NC1(c2ccc(-c3nc4ccn5c(=O)[nH]nc5c4cc3-c3ccccc3)cc2)CCC1`, the “thermal shift delta Tm” value is 1.42 °C.

With `N#Cc1ccc2[nH]c(O)c(-c3ccc(CN4CCOCC4)cn3)c2c1`, the “thermal shift delta Tm” value was 0.51 °C.

As to `C=C[C@@](C)(/C=C/c1ccc(O)cc1)CCC=C(C)C` [Bakuchiol], the “thermal shift delta Tm” value is 0.27 °C.

As for `Cn1cnc2c(F)c(Nc3ccc(Br)cc3F)c(C(=O)NOCCO)cc21`, the “thermal shift delta Tm” value worked out at 1.34 °C.

Take `CC(C)(C)c1nc(-c2ccc(NC(=O)Nc3cccc(C(F)(F)F)c3)c3ccccc23)c2c(N)nccn12` [kira6]: the “thermal shift delta Tm” value was 1.1 °C.

`CC1=C(C(=O)Nc2cc3cn[nH]c3cc2F)C(c2ccc(C(F)(F)F)cc2)CC(=O)N1` (centres undefined): the “thermal shift delta Tm” value was determined as 0.19 °C.

Take `Cc1cn(-c2cc(NC(=O)c3ccc(C)c(Nc4nccc(-c5cnccn5)n4)c3)cc(C(F)(F)F)c2)cn1` [Radotinib]: the “thermal shift delta Tm” value amounted to 1.82 °C.

As for `COc1ncc(-c2ccc3nccc(-c4ccnnc4)c3c2)cc1NS(=O)(=O)c1ccc(F)cc1F`, the “thermal shift delta Tm” value was 1.75 °C.

For `CNC(=O)c1cc(COc2nnc(Nc3ccc(Cl)cc3)c3ccoc23)ccn1` [Telatinib], the “thermal shift delta Tm” value came out at 1.35 °C.

In the case of `COc1cc2nccc(Oc3ccc(NC(=O)C4(C(=O)Nc5ccc(F)cc5)CC4)cc3)c2cc1OC` [Cabozantinib malate (XL184)], the “thermal shift delta Tm” value was 0.98 °C.

With `C1=N/C2=N/c3ccc(OCCN4CCCC4)c(c3)COC/C=C/COCc3cccc(c3)C(=C1)N2` [Pacritinib (SB1518)], the “thermal shift delta Tm” value amounted to 0.42 °C.

Regarding `N#Cc1cnc(Nc2cc(NC[C@H]3CNCCO3)c(C(F)(F)F)cn2)cn1`, the “thermal shift delta Tm” value is 0.44 °C.

Turning to `COc1cc(N2CCN(C)CC2)ccc1Nc1nccc(-c2cn(C)c3cnccc23)n1`, the “thermal shift delta Tm” value is 0.61 °C.

As for `CC(C)(C)NS(=O)(=O)c1cncc(-c2cc(F)c3nc(N)nn3c2)c1`, the “thermal shift delta Tm” value was 2.29 °C.

For `CCNC(=O)C#Cc1ccc2c(C(=Nc3ccc(CN(C)C)cc3)c3ccccc3)c(O)[nH]c2c1`, the “thermal shift delta Tm” value stood at 0.63 °C.

Consider `O=C1NC(=O)[C@@H](c2cn3c4c(cccc24)CCC3)[C@@H]1c1c[nH]c2ccccc12` [Tivantinib (ARQ 197)], for which the “thermal shift delta Tm” value was found to be 0.24 °C.

For `O=S(=O)(c1cccc2c(I)cccc12)N1CCCNCC1`, the “thermal shift delta Tm” value was 0.24 °C.

`CCN1CCN(Cc2ccc(C(=O)Nc3ccc(C)c(Oc4ccc5c(c4)CC(=O)N5)c3)cc2C(F)(F)F)CC1`: the “thermal shift delta Tm” value was determined as 1.43 °C.

`C[C@@H](Nc1cc(F)cc(F)c1)c1cc(C(=O)N(C)C)cc2c(=O)cc(N3CCOCC3)oc12`: the “thermal shift delta Tm” value is 0.78 °C.

Take `C[C@H](CN(C)C)Oc1nc(Nc2cc3cccc(Cl)c3cn2)cnc1C#N`: the “thermal shift delta Tm” value amounted to 2.26 °C.

As to `CNC(=O)c1cc(Oc2ccc(NC(=O)Nc3ccc(Cl)c(C(F)(F)F)c3)cc2)ccn1` [Sorafenib], the “thermal shift delta Tm” value was 2.3 °C.

Take `COc1ccc(Cl)cc1NC(=O)Nc1cc(C)nc2ccccc12`: the “thermal shift delta Tm” value was found to be 0.65 °C.

Take `O=C(c1cccc(Cl)c1F)N1CCN(Cc2cccc(Nc3nccs3)n2)CC1`: the “thermal shift delta Tm” value is -0.27 °C.

For `CNC(=O)c1ccc(C)c(-n2c(C)cc(OCc3ccc(F)cc3F)c(Br)c2=O)c1`, the “thermal shift delta Tm” value is 0.83 °C.

As for `CCn1c(-c2nonc2N)nc2c(C#CC(C)(C)O)ncc(OC[C@H]3CCCNC3)c21`, the “thermal shift delta Tm” value was -0.03 °C.

Consider `CCC[C@H](NC(=O)/C(C#N)=C/c1cccc(Br)n1)c1ccccc1` [Degrasyn (WP1130)], for which the “thermal shift delta Tm” value is 4.33 °C.

For `OC1CCC(Nc2ncc3nc(Nc4c(F)cc(F)cc4F)n([C@H]4CCOC4)c3n2)CC1` (some centres undefined) [Tanzisertib(CC-930)], the “thermal shift delta Tm” value came to 0.06 °C.

`CN(C)C/C=C/C(=O)Nc1cc2c(Nc3ccc(F)c(Cl)c3)ncnc2cc1O[C@H]1CCOC1` [Afatinib (BIBW2992) Dimaleate]: the “thermal shift delta Tm” value worked out at 1.68 °C.

With `Cc1cc(O)c(-c2ccc([C@@H](C)CN)cc2)c2c1[nH]c(=O)c1sccc12` [OTS514 hydrochloride], the “thermal shift delta Tm” value amounted to 1.52 °C.

Consider `Cc1ccc(F)c(NC(=O)Nc2ccc(-c3cccc4[nH]nc(N)c34)cc2)c1` [Linifanib (ABT-869)], for which the “thermal shift delta Tm” value came to 0.94 °C.

Turning to `COc1cc(N2CCC(N(C)C)CC2)ccc1Nc1ncc(Cl)c(Nc2ccccc2P(C)(C)=O)n1`, the “thermal shift delta Tm” value was found to be 0.5 °C.
